Source: PubChem (several laboratories)
Hits are enriched below; roughly 3.6% of the tested compounds scored in any of these assays.
LGR2 inh – inhibitors of bursicon-induced Drosophila LGR2 receptor cAMP signaling. HEK293 LGR2, CRE-luciferase, bursicon-stimulated, 4 h. inhibition, % at 9.99 µM. actives 0.35% (n = 380,000). AID 720647;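 active = drop in luminescence signal, shown as inhibition above about 50% in the replicate tests, limit read from the data, passing the limit was not always enough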;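 also: agonist challenge used bursicon conditioned medium at about half maximal strength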
Mdm2-MdmX inh – disrupts the human Mdm2-MdmX interaction; AID 485346; SaOS-2 split-luciferase Mdm2/MdmX complementation, luminescence; actives 3% (n = 330,000); inhibition, % at 8 µM; O15151+Q00987;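 active = inhibition of at least 50% at 8 µM in the primary screen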
Target sequence (O15151 whole entry, looked up): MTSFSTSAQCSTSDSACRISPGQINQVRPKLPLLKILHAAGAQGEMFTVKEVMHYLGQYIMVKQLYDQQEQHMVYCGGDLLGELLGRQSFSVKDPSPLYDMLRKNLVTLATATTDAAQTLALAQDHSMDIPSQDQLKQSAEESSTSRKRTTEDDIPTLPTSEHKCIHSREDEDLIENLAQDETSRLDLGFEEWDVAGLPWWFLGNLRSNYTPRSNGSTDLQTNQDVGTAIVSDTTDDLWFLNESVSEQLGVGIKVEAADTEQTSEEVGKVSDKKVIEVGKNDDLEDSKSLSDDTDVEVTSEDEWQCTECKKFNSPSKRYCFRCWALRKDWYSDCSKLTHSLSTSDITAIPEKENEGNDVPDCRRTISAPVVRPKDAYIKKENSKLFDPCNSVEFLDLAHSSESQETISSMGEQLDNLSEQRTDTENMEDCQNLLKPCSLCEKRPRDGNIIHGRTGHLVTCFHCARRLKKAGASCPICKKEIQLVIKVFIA
Target sequence (Q00987 whole entry, looked up): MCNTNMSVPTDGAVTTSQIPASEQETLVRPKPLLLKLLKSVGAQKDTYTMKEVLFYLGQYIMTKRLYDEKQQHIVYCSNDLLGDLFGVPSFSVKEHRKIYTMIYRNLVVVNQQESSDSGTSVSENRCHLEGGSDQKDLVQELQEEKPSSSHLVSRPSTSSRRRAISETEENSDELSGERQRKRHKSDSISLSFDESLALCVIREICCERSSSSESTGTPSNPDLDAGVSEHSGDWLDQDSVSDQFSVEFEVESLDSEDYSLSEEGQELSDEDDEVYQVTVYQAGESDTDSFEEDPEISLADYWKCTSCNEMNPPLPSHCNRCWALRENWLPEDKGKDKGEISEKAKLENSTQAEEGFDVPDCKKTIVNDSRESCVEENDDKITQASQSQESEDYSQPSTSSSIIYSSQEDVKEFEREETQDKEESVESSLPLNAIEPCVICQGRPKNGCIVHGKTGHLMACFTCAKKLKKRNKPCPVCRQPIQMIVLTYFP
KKLEB tox – counter-screen for CF NF-kB inhibitors: cytotoxicity; actives 0.36% (n = 360,000); activity change (cytotoxicity), % at 5 µM; KKLEB CF airway cells viability, ATPlite luminescence, overnight; stronger effect = lower value; cells stimulated with P. aeruginosa culture filtrate; AID 602141;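 active = corrected activity change at or below -50% at 5 µM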
HSP90 refold inh – HSP90 refolding inhibition in rabbit reticulocyte lysate; luciferase refolding luminescence, 3 h; inhibition, % at 5.6 µM; actives 0.91% (n = 290,000); AID 1789;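 active = inhibition above the screen-wide mean plus 3 SD, computed separately per campaign, cut at about 16% in these data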;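 also: 0% = DMSO wells and 100% = 60 µM geldanamycin wells; inhibitors lower the luminescence because luciferase stays unfolded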
Peg3 promoter – Peg3 promoter activity inhibition. HeLa PEG-Prom luciferase reporter, luminescence, overnight. inhibition, % at 20 µM. actives 1.7% (n = 360,000). AID 588405;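 active = inhibition of at least 50% at 20 µM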
CF NFkB block – blocks PAF-induced NF-kB reporter in cystic fibrosis cells. KKLEB NF-kB-GFP reporter, GFP fluorescence overnight. AID 588850. actives 0.86% (n = 360,000). inhibition, % at 5 µM;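 active = at least 50% inhibition at 5 µM, scaled per plate between neutral and stimulator controls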;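 also: PAF is a Pseudomonas aeruginosa culture filtrate used as stimulus; plate controls were PAF-stimulated DMSO wells for no effect and unstimulated DMSO wells for full effect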
Mdm2 MdmX conf – confirmation of human Mdm2/MdmX interaction inhibitors; shares compounds with Mdm2-MdmX inh; actives 55% (n = 10,000); Mdm2-MdmX binding, luminescent assay; inhibition, % at 8 µM; in the data active = inhibition above about 40%
Full FLuc ctr – counter-screen for Mdm2/MdmX inhibitors: full-length luciferase | shares compounds with Mdm2-MdmX inh | SaOS-2 full-length luciferase counterscreen, luminescence | inhibition, % at 8 µM | actives 77% (n = 6,200) | AID 504607;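 active = mean inhibition at 8 µM reaching about 37%, which flags the compound as non-specific, limit read from the data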;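 also: p53-null SaOS-2 cells with luciferase driven by a doxycycline-inducible promoter; compound on cells about two nights before reading with doxycycline added after day one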
Starred values were filed as active, the others as inactive.

What do the screens show for `Cc1ccccc1NC(=S)NCc1ccc2c(c1)cc(C)n2C`?
LGR2 inh: 9; Mdm2-MdmX inh: 68*; KKLEB tox: -11; HSP90 refold inh: 3; Peg3 promoter: -44; CF NFkB block: 18; Mdm2 MdmX conf: 48*; Full FLuc ctr: 62*

Results for CCn1c(SCC(=O)Nc2nc(-c3ccc(C)cc3)cs2)nnc1-c1ccccc1 ?
Mdm2-MdmX inh: 19; KKLEB tox: 2; HSP90 refold inh: 1; Peg3 promoter: -12; CF NFkB block: -10

Results for CCCCCc1cc(=O)oc2c(C(CCN3CCCC3)c3cc(OC)c(OC)c(OC)c3)c(OC)cc(OC)c12 (stereo unspecified) ?
Mdm2-MdmX inh: 100*; KKLEB tox: -17; Peg3 promoter: 102*; CF NFkB block: 16; Mdm2 MdmX conf: 62*; Full FLuc ctr: 39*

Results for O=c1cc(N2CCN(c3ccccc3)CC2)[nH]c(=O)n1C1CCCCC1 ?
Mdm2-MdmX inh: 67*; KKLEB tox: -27; HSP90 refold inh: 6; Peg3 promoter: 2; CF NFkB block: 13; Mdm2 MdmX conf: 66*; Full FLuc ctr: 56*

How did COc1ccc(C(c2c(NC(=O)c3ccco3)sc(C)c2C)N2CCOCC2)cc1 (stereo unspecified) do in these assays?
LGR2 inh: 8; Mdm2-MdmX inh: 41; KKLEB tox: -4; Peg3 promoter: 29; CF NFkB block: 25

Results for COc1ccc(NC(=O)N(C)C[C@@H]2Oc3ccc(NC(=O)Nc4ccc5c(c4)OCO5)cc3C(=O)N([C@@H](C)CO)C[C@H]2C)cc1 ?
LGR2 inh: -1

What do the screens show for `OC(CNCc1ccco1)Cn1c2ccc(Br)cc2c2cc(Br)ccc21` (stereo unspecified)?
Mdm2-MdmX inh: 75*; KKLEB tox: -28; HSP90 refold inh: -3; Peg3 promoter: 98*; CF NFkB block: 17; Mdm2 MdmX conf: 31; Full FLuc ctr: 70*

What do the screens show for `O=[N+]([O-])c1cccc(S(=O)(=O)Nc2ccc(S(=O)(=O)N3CCCC3)cc2)c1`?
LGR2 inh: 4; Mdm2-MdmX inh: -4; KKLEB tox: -5; HSP90 refold inh: -3; Peg3 promoter: 15; CF NFkB block: 15

Results for CN1CCN(CC(=O)N2CCn3c4c(c5cc(C6CCCCC6)ccc53)CCCC42)CC1 (stereo unspecified) ?
Mdm2-MdmX inh: 98*; KKLEB tox: -20; HSP90 refold inh: 5; Peg3 promoter: 105*; CF NFkB block: 22; Mdm2 MdmX conf: 73*; Full FLuc ctr: 52*

What do the screens show for `CCCN(C)C[C@H]1OCCCC[C@@H](C)Oc2ccc(NS(=O)(=O)c3ccccc3)cc2C(=O)N([C@H](C)CO)C[C@H]1C`?
LGR2 inh: 3

Results for COc1ccc(NC(=O)Nc2ccc3c(c2)CC(=O)N([C@@H](C)CO)C[C@H](C)[C@@H](CN(C)C(=O)Nc2cccc4ccccc24)O3)cc1 ?
LGR2 inh: 2

How did CCc1nnc(NC(=O)CCS(=O)(=O)c2ccccc2)s1 do in these assays?
LGR2 inh: 4; Mdm2-MdmX inh: 51*; KKLEB tox: -3; HSP90 refold inh: -5; Peg3 promoter: -18; CF NFkB block: -10; Mdm2 MdmX conf: 24

Results for CCCCN(C)CC(O)Cn1cc(/C=C/C(=O)c2cccs2)c2ccccc21 (stereo unspecified) ?
KKLEB tox: -28; HSP90 refold inh: -4; Peg3 promoter: 44; CF NFkB block: -29

What do the screens show for `COc1cccc(CNC(=O)C[C@@H]2CC[C@H]3[C@@H](COc4ccc(NC(C)=O)cc4C(=O)N3C)O2)c1`?
LGR2 inh: 1

What do the screens show for `O=C(CCCOc1ccc(Cl)cc1Cl)N/N=C/c1ccccc1O`?
LGR2 inh: 35; Mdm2-MdmX inh: 76*; KKLEB tox: 8; HSP90 refold inh: -3; Peg3 promoter: 52*; CF NFkB block: -11; Mdm2 MdmX conf: 82*; Full FLuc ctr: 22

What do the screens show for `COc1ccc(NC(=O)Nc2ccc3c(c2)C(=O)N([C@H](C)CO)C[C@@H](C)[C@@H](CN(C)Cc2ccc(Cl)c(Cl)c2)OCCCC[C@H](C)O3)cc1`?
LGR2 inh: 18

What do the screens show for `Cc1nc([N+](=O)[O-])c(Br)n1CC(=O)c1ccccc1`?
Mdm2-MdmX inh: -3; KKLEB tox: -8; HSP90 refold inh: 3; Peg3 promoter: 11; CF NFkB block: 31

Results for Cc1sc2ncnc(NCc3cccs3)c2c1C ?
Mdm2-MdmX inh: 52*; KKLEB tox: -19; HSP90 refold inh: -2; Peg3 promoter: -15; CF NFkB block: -48; Mdm2 MdmX conf: 28

How did C=C1C(C(=O)Nc2ccc(OC)cc2)C1C(=O)Nc1ccc(OC)cc1 (stereo unspecified) do in these assays?
LGR2 inh: 6; Mdm2-MdmX inh: 72*; KKLEB tox: -1; HSP90 refold inh: 1; Peg3 promoter: 6; CF NFkB block: 2; Mdm2 MdmX conf: 25

What do the screens show for `CC(C)(C)N1C(=O)Cc2c1nc(N)c1c(N)nc(N3CCCCC3CO)c(C#N)c21` (stereo unspecified)?
Mdm2-MdmX inh: 68*; KKLEB tox: 12; HSP90 refold inh: 2; Peg3 promoter: -42; CF NFkB block: 4; Mdm2 MdmX conf: 24

What do the screens show for `CCN1[C@@H]2c3ccc(-c4cccc(F)c4)c(=O)n3C[C@@H]2[C@@H](CO)[C@@H]1C(=O)N[C@@H](C)c1ccccc1`?
LGR2 inh: 11

Results for Cc1cc(C)n(-c2nnc3n2N=C(c2c[nH]c4ccccc24)CS3)n1 ?
Mdm2-MdmX inh: 56*; KKLEB tox: -10; HSP90 refold inh: 0; Peg3 promoter: 15; CF NFkB block: 14; Mdm2 MdmX conf: 46*; Full FLuc ctr: 50*

How did C[C@@H]1CN([C@@H](C)CO)C(=O)c2cccc(NC(=O)C3CC3)c2O[C@H]1CN(C)S(=O)(=O)c1ccc(Cl)cc1 do in these assays?
LGR2 inh: 4
